Where a name gives a salt, the structure may show the parent alone.
System: Vero E6 infected with SARS-CoV-2
Test: inhibition of SARS-CoV-2 cytopathic effect; higher = more antiviral protection, active = above 15
Conditions: 48 h

Measured: inhibition of SARS-CoV-2 cytopathic effect

COC(=O)C1=C(C)NC(C)=C([N+](=O)[O-])[C@@H]1c1ccccc1C(F)(F)F (racemic)
inactive: 1 nM 2% | 8.33 nM -0.15% | 100 nM -1.34% | 833.33 nM 2.63% | 10000 nM 4.88%

CC(C)=CCC[C@](C)(O)[C@H]1CC[C@]2(C)[C@@H]1[C@H](O)C[C@@H]1[C@@]3(C)CC[C@H](O)C(C)(C)[C@@H]3[C@@H](O)C[C@]12C [hemomex-s]
inactive: 1 nM -1.07% | 8.33 nM 0.12% | 100 nM 5.17% | 833.33 nM -0.7% | 10000 nM 0.84%

CCN1CCCC1CNC(=O)c1cc(S(N)(=O)=O)ccc1OC (stereo not given) [sulpiride]
inactive: 1 nM 0.06% | 8.33 nM -1.14% | 100 nM 0.7% | 833.33 nM 1.07% | 10000 nM 0.685%

O=C(N[C@H](CO)[C@H](O)c1ccc([N+](=O)[O-])cc1)C(Cl)Cl [chloramphenicol]
inactive: 1 nM 0.28% | 8.33 nM -0.6% | 100 nM -1.23% | 833.33 nM 0.21% | 10000 nM -3.04%

CN(C)CCOc1ccc(/C(=C(/CCCl)c2ccccc2)c2ccccc2)cc1 [Toremifene citrate]
inactive: 1 nM 0.8% | 8.33 nM 0.55% | 100 nM -0.55% | 833.33 nM 0.65% | 10000 nM 3.86%

O=c1c(-c2ccccc2)c1-c1ccccc1 [diphencyprone]
inactive: 1 nM -0.95% | 8.33 nM 0.49% | 100 nM -1.61% | 833.33 nM -1.95% | 10000 nM 5.98%

CCCN(CCC)C(=O)C(CCC(=O)OCCCN1CCN(CCOC(=O)Cc2c(C)n(C(=O)c3ccc(Cl)cc3)c3ccc(OC)cc23)CC1)NC(=O)c1ccccc1 (stereo not given) [proglumetacin]
inactive: 1 nM -3.43% | 8.33 nM -2.43% | 100 nM -2.86% | 833.33 nM -4.91% | 10000 nM -12.6%

CCN(CCO)CCCC(C)Nc1ccnc2cc(Cl)ccc12 (stereo not given) [hydroxychloroquine]
inactive: 1 nM -0.29% | 8.33 nM 2.78% | 100 nM -0.76% | 833.33 nM 0% | 10000 nM -0.85%

N=C(N)NCCC[C@H](NC(=O)[C@@H]1CCCN1C(=O)[C@@H]1CSSC[C@H](N)C(=O)N[C@@H](Cc2ccc(O)cc2)C(=O)N[C@@H](Cc2ccccc2)C(=O)N[C@@H](CCC(N)=O)C(=O)N[C@@H](CC(N)=O)C(=O)N1)C(=O)NCC(N)=O [vasopressin]
inactive: 1 nM 3.02% | 8.33 nM -0.42% | 100 nM 1.64% | 833.33 nM 0.05% | 10000 nM -0.05%

O=C(O)c1ccc2c(c1)C(=O)N(c1cccc(Oc3ccc([N+](=O)[O-])cc3)c1)C2=O
inactive: 1 nM 1.34% | 8.33 nM 0.95% | 100 nM 0.59% | 833.33 nM 1.36% | 10000 nM -0.65%

CC(C)c1noc(N2CCC(COc3ccc(-c4ccc(S(C)(=O)=O)cc4)nc3)CC2)n1
inactive: 1 nM -1.46% | 8.33 nM -1.84% | 100 nM -1.48% | 833.33 nM -0.49% | 10000 nM -0.23%

Cc1cc(O)cc(C)c1Cl [chloroxylenol]
inactive: 1 nM -0.09% | 8.33 nM 1.72% | 100 nM -1.3% | 833.33 nM -0.83% | 10000 nM 0.1%

CN1CCc2nc(C(=O)N[C@@H]3C[C@@H](C(=O)N(C)C)CC[C@@H]3NC(=O)C(=O)Nc3ccc(Cl)cn3)sc2C1 [edoxaban]
inactive: 1 nM -1.16% | 8.33 nM -1.57% | 100 nM -1.51% | 833.33 nM -3.37% | 10000 nM -1.69%

O=C(NO)c1ccc2[nH]c(=O)c(CCCc3ccccc3)nc2c1
inactive: 1 nM 1.82% | 8.33 nM 3.66% | 100 nM 0.97% | 833.33 nM 1.93% | 10000 nM -2.66%

Oc1ccc(Cl)cc1 [parachlorophenol]
inactive: 1 nM 1.78% | 8.33 nM -0.13% | 100 nM 1.68% | 833.33 nM 2.25% | 10000 nM -1.37%

COc1ccc(C2(O)CCC(N3CC[C@@H](NC(=O)CNC(=O)c4cccc(C(F)(F)F)c4)C3)CC2)cn1 (stereo not given in full)
inactive: 1 nM -0.385% | 8.33 nM 0.89% | 100 nM -1.07% | 833.33 nM -1.1% | 10000 nM -0.44%

Cc1cc(-c2nncc3c(C(C)(C)C)c(OCc4ncnn4C)nn23)no1
inactive: 1 nM 1.59% | 8.33 nM -1.07% | 100 nM 0.62% | 833.33 nM -3.08% | 10000 nM -1.02%

O=C(Nc1ccc(-c2ccncc2)cc1)N[C@H](CO)c1ccccc1
inactive: 1 nM -3.49% | 8.33 nM 2.37% | 100 nM -1.14% | 833.33 nM -0.94% | 10000 nM -7.89%

CN1CCN(c2ccc3[nH]c(-c4ccc5[nH]c(-c6ccc(O)cc6)nc5c4)nc3c2)CC1 [pibenzimol]
inactive: 1 nM -0.58% | 8.33 nM -1.08% | 100 nM 1.05% | 833.33 nM 2.62% | 10000 nM 4.07%

CCCCCCCCCCCCCCCC(=O)OC[C@H](COP(=O)([O-])OCC[N+](C)(C)C)OC(=O)CCCCCCCCCCCCCCC [colfosceril-palmitate]
inactive: 1 nM -7.11% | 8.33 nM -7.33% | 100 nM -5.95% | 833.33 nM -6.54% | 10000 nM -9.82%

Cc1nc(N)sc1CCN [amthamine]
inactive: 1 nM -1.84% | 8.33 nM -1.83% | 100 nM -2.06% | 833.33 nM 0.97% | 10000 nM 0.76%

CCCc1nc(C)c2c(=O)nc(-c3cc(S(=O)(=O)N4CCN(CC)CC4)ccc3OCC)[nH]n12 [vardenafil]
inactive: 1 nM -1.45% | 8.33 nM -1.02% | 100 nM 0.46% | 833.33 nM -0.81% | 10000 nM 1.4%

CO[C@H]1CC[C@H](N(c2cc(C3=CCCCC3)sc2C(=O)O)C(=O)[C@H]2CC[C@H](C)CC2)CC1
inactive: 1 nM 0.5% | 8.33 nM 0.07% | 100 nM -0.07% | 833.33 nM 0.31% | 10000 nM 0.21%

COc1cccc(CCc2ccccc2OCC[C@@H]2C[C@@H](O)CN2C)c1
inactive: 1 nM 2.39% | 8.33 nM 4.9% | 100 nM 14.7% | 833.33 nM -9.02% | 10000 nM -0.59%

Oc1c(Cl)cc(Cl)c(Cl)c1Cc1c(O)c(Cl)cc(Cl)c1Cl [hexachlorophene]
inactive: 1 nM 0.56% | 8.33 nM 1.77% | 100 nM 0.2% | 833.33 nM 2.38% | 10000 nM 8.62%

Cc1cc(NC(=O)C2=C(O)c3ccccc3S(=O)(=O)N2C)no1 [isoxicam]
inactive: 1 nM -3.86% | 8.33 nM -3.12% | 100 nM -4.12% | 833.33 nM -2.59% | 10000 nM -0.72%

CSc1nc(-c2ccc(F)cc2)c(-c2ccnc(N[C@@H](C)c3ccccc3)c2)[nH]1
inactive: 1 nM -3.63% | 8.33 nM -2.6% | 100 nM -5.98% | 833.33 nM -4.77% | 10000 nM 1.96%

COc1ccc(-c2nc(C(=O)N3CCN(C)CC3)sc2-c2ccc(OC)cc2)cc1
inactive: 1 nM -2.34% | 8.33 nM -0.77% | 100 nM -0.57% | 833.33 nM -2.37% | 10000 nM 0.19%

N#CCC(=O)c1ccccc1
inactive: 1 nM 4.1% | 8.33 nM 4.15% | 100 nM 0.67% | 833.33 nM 2.33% | 10000 nM -0.41%

NCCNc1ccc(NCCN)c2c1C(=O)c1ccncc1C2=O [pixantrone]
inactive: 1 nM -1.68% | 8.33 nM 0.16% | 100 nM -1.63% | 833.33 nM 1.22% | 10000 nM 1.13%

Cn1c(=O)c2[nH]c(Br)nc2n(C)c1=O [pamabrom]
inactive: 1 nM 1.59% | 8.33 nM 0.19% | 100 nM 1.39% | 833.33 nM 1.95% | 10000 nM -3.72%

CC[C@@]1(O)C(=O)OCc2c1cc1n(c2=O)Cc2c-1nc1cc(F)c(C)c3c1c2[C@@H](N)CC3 [exatecan-mesylate]
inactive: 1 nM -2.4% | 8.33 nM -0.39% | 100 nM -7.04% | 833.33 nM -15.8% | 10000 nM -20.5%

CC[C@@H](CO)NC(=O)[C@@H]1C=C2c3cccc4c3c(cn4C)C[C@H]2N(C)C1 [methysergide]
inactive: 1 nM -0.52% | 8.33 nM 0.46% | 100 nM 0.82% | 833.33 nM 1.51% | 10000 nM 0.92%

CCN(CC)CCNc1ccc(CO)c2sc3ccccc3c(=O)c12 [hycanthone]
inactive: 1 nM -3.88% | 8.33 nM -2.41% | 100 nM -0.96% | 833.33 nM -2.51% | 10000 nM 0.99%

Oc1ccc(-c2nc(-c3ccc(F)cc3)c(-c3ccncc3)[nH]2)cc1
inactive: 1 nM 0.33% | 8.33 nM 1.64% | 100 nM -1.29% | 833.33 nM 2.83% | 10000 nM 8.91%

O=S(=O)(O)Oc1ccc(C(c2ccc(OS(=O)(=O)O)cc2)c2ccccn2)cc1 [sodium-picosulfate]
inactive: 1 nM -1.14% | 8.33 nM -0.13% | 100 nM 0.34% | 833.33 nM 5.9% | 10000 nM -5.74%

c1nc(CC2CCNCC2)c[nH]1 [immepip]
inactive: 1 nM -1.43% | 8.33 nM -3.19% | 100 nM -3.25% | 833.33 nM -0.04% | 10000 nM 0.13%

COc1cc(C(=O)N2CCC(N3CCN(C)CC3)CC2)ccc1Nc1ncc2c(n1)N(C)c1ccccc1C(=O)N2C
inactive: 1 nM 0.64% | 8.33 nM -0.23% | 100 nM 2.57% | 833.33 nM 1.89% | 10000 nM -6.43%
